# Methyltransferases – Primary Screen for Target Class Profiling of Small Molecule Inhibitors of Methyltransferases. purified enzyme, MTase-Glo SAH luminescence; active compounds read low. calls only at 40 µM. 25,000 compounds, 3.9% hits. AID 1745853, 2022; call rule not given here
#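 Each enzyme was assayed with SAM and its substrate. SAH formation detected by MTase-Glo luminescence; single-point 40 uM screen[…].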
# Calls only; . = inactive; + = active, no number; ! = a repeat was not active. The full list was thinned out, with hits kept by preference.
SMILES,Methyltransferases
O=C1NC2CCCCN2C12CCN(CCCN1c3ccccc3CCc3ccc(Cl)cc31)CC2 (stereo not drawn),+
Cc1cccc(N2C(=O)CSc3c(c4ccccc4n3C)C2C(=O)NCCCOC(C)C)c1C (stereo not drawn),.
COc1cccc(N2CCN(C(=O)CN(C)S(=O)(=O)c3ccc4[nH]c5c(c4c3)CCCC5)CC2)c1,.
Nc1nccc(Oc2ccc(NC(=O)c3c[nH]cc(-c4ccc(F)cc4)c3=O)cc2F)c1Cl,+
O=C(CCc1nnc2n(Cc3ccccc3Cl)c(=O)c3ccccc3n12)N1CCN(c2ccccc2)CC1,.
CCCC1c2cccn2CCN1C(=O)NCc1ccc(C)cc1 (stereo not drawn),.
CCCC(CCC)C(=O)OC1CC2CCC(C1)[N+]2(C)C (stereo not drawn),.
COc1ccc(-c2cc3n(n2)CC(C)(C(=O)NCc2ccccc2OC)N(c2cc(C)ccc2OC)C3=O)cc1 (stereo not drawn),.
COc1ccc(-c2nnn3c2nc(N2CCOCC2)c2ccccc23)cc1,.
Cc1cccc(CNC(=O)c2cc3n(n2)CC(C)(C(=O)NC2CCCCCC2)N(C)C3=O)c1 (stereo not drawn),.
OCCc1cc(CC2(NCc3ccc(CO)o3)COC2)no1,.
CC(=O)Nc1c2n(c3ccccc13)CC(C)(C(=O)NC1CCCC1)N(Cc1ccc(C)cc1)C2=O (stereo not drawn),.
CN(C)c1ccc(CNC(=O)CNC(=O)C2(C)Cn3c(cc4ccccc43)C(=O)N2C)cc1 (stereo not drawn),.
Cc1ccc(CNC(=O)N2CCn3c(C)ccc3C2C(C)C)cc1 (stereo not drawn),.
COc1ccc(CCN2CCN(CCCc3ccccc3)CC2)cc1OC,.
CC(=O)OCC(=O)[C@@]12O[C@@H]1C[C@H]1[C@@H]3CC=C4C[C@@H](O)CC[C@]4(C)[C@H]3CC[C@@]12C,.
CC1(O)CCC2C(C(=O)O)=COC(OC3OC(CO)C(O)C(O)C3OC(=O)/C=C/c3ccc(O)cc3)C21 (stereo not drawn),.
Nc1nc2c(cnn2CCc2ccccc2)c2nc(-c3ccco3)nn12,+
CCOc1ccccc1CN1C(=O)c2cc3ccccc3n2CC1(C)C(=O)NCc1ccccc1OC (stereo not drawn),.
COCCN1CC(CO)C2(CCN(Cc3cccc(OC)n3)CC2)C1 (stereo not drawn),.
O=C(O)c1ccc(OC2OC(CO)C(O)C(O)C2O)cc1 (stereo not drawn),.
CCCn1c(=O)c2ccc(C(=O)NC3CCCCC3)cc2n2c(=O)n(Cc3ccc(F)cc3)nc12,.
O=C(NCc1ccncc1)C(=O)NCC(c1cccnc1)N1CCOCC1 (stereo not drawn),.
O=C(NCCCNc1nc(Nc2cccc(CN3CCOCC3)c2)ncc1C1CC1)C1CCC1,+
COc1ccc(OC)c2c1cc1n2CC(C)(C(=O)NC2CCCCC2)N(Cc2ccccn2)C1=O (stereo not drawn),+
SMILES,Methyltransferases
O=C(CCn1ccc2cc(S(=O)(=O)N3CCCCC3)ccc21)N1CCN(c2ccccc2)CC1,.
CSCC1OC(n2cnc3c(=O)[nH]cnc32)C(O)C1O (stereo not drawn),.
C=C1C(=O)O[C@@H]2[C@H]3C(C)=CC(=O)C3=C(C)[C@@H](OC(=O)/C(C)=C\C)[C@H](O)[C@@H]12,.
c1ccc(Nc2nc3c(s2)CCCc2[nH]ncc2-3)nc1,.
CCCn1c(=O)c2ccc(C(=O)NC(C)CC)cc2n2c(=O)n(CC(=O)Nc3ccc(Cl)cc3)nc12 (stereo not drawn),.
CC(C)(C#N)c1ccc(N2C(=O)OCc3cnc4ccc(-c5cnc6ccccc6c5)cc4c32)cc1,.
COCCN1C(=O)c2cc3ccc(OC)cc3n2CC1(C)C(=O)NC1CCCCCC1 (stereo not drawn),.
COc1cccc(S(=O)(=O)N2CCC3(CC2)CCC(O)(CN(C)C)CC3)c1,.
O=C1c2ccccc2C(=O)c2c(NCCc3ccc(O)cc3)ccc(NCCc3ccc(O)cc3)c21,+
Cc1ccc(CNC(=O)Cn2ccc3cc(S(=O)(=O)N4CCCCC4)ccc32)cc1,.
CNCCCC1(c2ccccc2)OC(C)(C)c2ccccc21 (stereo not drawn),.
COc1cnc(-c2ccc(Cn3c(CC(C)(C)C(=O)O)c(SC(C)(C)C)c4cc(OC[C@@H]5Cc6ccccc6N5C(C)=O)ccc43)cc2)nc1,+
CC(C)n1c(=O)c2ccc(C(=O)NC3CCCC3)cc2n2c(=O)n(Cc3ccccc3F)nc12,.
COC(=O)c1ccc([C@@H]2Nc3c(Cl)cccc3[C@@H]3C=CC[C@@H]32)cc1,.
c1ccc2c(c1)OCC(CCn1ccnc1-c1cc3n(n1)CCNC3)O2 (stereo not drawn),.
CCOc1ccccc1C(=O)N1CCC(c2n[nH]c(=O)n2Cc2ccc(OC)cc2)CC1,.
C=C1C(=O)O[C@@H]2/C=C(/C)CC3C=C(C[C@H](OC(=O)/C(C)=C\C)[C@@H]12)C(=O)O3 (stereo partly drawn),.
COc1cc(/C=C/c2cc(O)cc(O[C@@H]3O[C@H](CO)[C@@H](O)[C@H](O)[C@H]3O)c2)ccc1O,+
CCCCNc1nc2c(-c3ccc(Cl)cc3)nnn2c2ccccc12,.
COc1cc2nc(N3CCCCC3)nc(NC3CCN(C)CC3)c2cc1OC,+!
Cn1cc(CN2CCCCCNC(=O)[C@@H]3CCC[C@@H]32)c2ccccc21,.
O=C(O)c1cccc(CN2C(=O)/C(=C(\c3ccccc3)c3ccc(Cl)cc3)c3ccccc32)c1,+
CC1=CC(=O)C(=C(C)C)CC2C1CCC2(C)O (stereo not drawn),.
CCCn1c(=O)c2ccc(C(=O)NC3CCCCC3)cc2n2c(SCC(=O)NC(C)(C)C)nnc12,.
OC[C@H]1O[C@@H](O[C@H]2[C@H](O)[C@@H](CO)O[C@@H](OCc3ccccc3)[C@@H]2O[C@@H]2OC[C@](O)(CO)[C@H]2O)[C@H](O)[C@@H](O)[C@@H]1O,.
SMILES,Methyltransferases
Cc1nc(N2CCC(C(=O)NCCC3=CCCCC3)CC2)cc(C(F)(F)F)n1,.
Cc1ccc(-n2ccnc2-c2cc3n(n2)CCNC3)cc1N1CCCC1=O,.
CCCCCCCOc1cc2c(cc1/C(C)=C/c1ccc(C(=O)O)cc1)C(C)(C)CCS2(=O)=O,+
O=S(=O)(c1ccccc1)c1nnn2c1nc(N1CCCCC1)c1ccccc12,.
C/C=C(/C)C(=O)O[C@H]1C=C(CO)C(=O)[C@H](OC(=O)/C(C)=C/CO)[C@H]1C(C)C,+
COc1ccc(CCNc2nc3c(-c4ccccc4)nnn3c3ccccc23)cc1OC,.
O=c1c2ccccc2n2c(-c3ccc(F)c(F)c3)nnc2n1Cc1ccc(F)cc1,.
Cc1cc(C(=O)N2CC[C@H](NS(=O)(=O)c3cn(C)cn3)C[C@H]2C(=O)N[C@H](Cc2c[nH]c3ccccc23)C(N)=O)n(C)n1,.
COc1ccc(N2C(=O)c3cc4ccccc4n3CC2(C)C(=O)NCCC(C)C)cc1 (stereo not drawn),.
CSC(=O)OCC1=C[C@@H]2OC(=O)C3=CO[C@@H](O[C@@H]4O[C@H](CO)[C@@H](O)[C@H](O)[C@H]4O)[C@H]1[C@@H]32,+
O=C(CCN1CCN(C(=O)OCc2cc(Cl)cc(Cl)c2)CC1)c1ccc2[nH]c(=O)oc2c1,.
Cn1c(C(=O)Nc2ccc3c(c2)OCO3)cc2c1CCN(Cc1cccc(F)c1)C2,.
Cc1cc(C)cc(N2C(=O)c3ccccc3CC2(C)C(=O)NCc2ccccc2C)c1 (stereo not drawn),.
CCOC(=O)[C@@H]1[C@H]2c3ccccc3N(CCOC)C(=O)[C@H]2N(C(=O)c2ccccc2)[C@@H]1c1ccccc1,.

# High-throughput results deposited in PubChem by National Center for Advancing Translational Sciences (NCATS).
